# PubChem BioAssay AID1259313 (Sanford-Burnham Center for Chemical Genomics, 2017)
# Out of some 340,000 compounds screened, about 8,500 (2.5%) were called active.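 The calls were made as follows: active = melting temperature shift of at least 10% of the positive control shift, at one fixed dose; inactive = the rest.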 The entries come from a sample that favours actives as a whole.
# Test system: Glutamate receptor ionotropic, NMDA 3A (GRIN3A) ligand-binding domain
# Test: binders of NR3A ligand-binding domain, primary screen, biophysical, differential scanning fluorimetry, uHTS (AID 1259313)
# Conditions: NR3A LBD differential scanning fluorimetry, at 25 µM, active compounds read high, 0% = protein alone, 100% = glycine-bound protein
row,SMILES,Tm shift relative to glycine control
1,Cn1c(=O)[nH]c(=O)c2c1nc(CN1CCN(c3ccccc3F)CC1)n2CCc1ccccc1,-1.61% (inactive)
2,Cc1ccccc1Nc1nc(N)nc(COC(=O)CCC(=O)c2ccc(F)cc2)n1,-0.42% (inactive)
3,COc1cc2c(cc1OC)C(c1ccccc1Br)NC(=O)C2 (centres undefined),-0.95% (inactive)
4,COc1cc(NC(=O)Nc2ccc(C)cc2)cc([N+](=O)[O-])c1,32.9% (active)
5,CNc1ccc(SC#N)cc1,-0.62% (inactive)
6,CCc1ccc(NC(=O)C(=O)NNC(=O)c2cccs2)cc1,-14.4% (inactive)
7,CC(=O)N1CCN(CC(C)(C)NS(=O)(=O)c2ccc(C)cc2)CC1,1.96% (inactive)
8,CN(CC(=O)Nc1ccccc1F)CC(=O)Nc1ccccc1Br,-1.08% (inactive)
9,COc1ccc2oc(=O)cc(-c3cc4ccccc4o3)c2c1,-4.08% (inactive)
10,COc1ccc(Br)cc1/C=N/Nc1ccc(S(=O)(=O)Nc2ccccc2C(=O)O)cc1[N+](=O)[O-],503% (active)
11,CCN(CC)C(=O)CSc1nnc(CNc2ccc(F)cc2)n1Cc1ccco1,1.69% (inactive)
12,O=C(Nc1cccc(S(=O)(=O)NC2=NCCC2)c1)c1ccc(F)cc1F,0.09% (inactive)
13,CCOc1ccc(C(=O)Nc2c3c(nn2-c2ccccc2)CS(=O)(=O)C3)cc1,-0.47% (inactive)
14,CCN(CC)CCCNC(=O)c1cn(C)c2ccc(S(=O)(=O)N(C)C3CCCCC3)cc2c1=O,-1.61% (inactive)
15,Cc1ccc(C(=O)/C=C/Nc2ccc(S(=O)(=O)Nc3onc(C)c3C)cc2)cc1,-6.78% (inactive)
16,O=C(NCc1ccccc1Cl)C1CCN(S(=O)(=O)c2cccc3nonc23)CC1,2.6% (inactive)
17,COc1cc2[nH]c(=S)n(Cc3ccc(C)o3)c(=O)c2cc1OC,13.2% (active)
18,Cc1cccc(N=C2NC(=O)/C(=C/c3cn(C)c4ccccc34)S2)c1,26.7% (active)
19,COC(=O)C1=C(C)N(C)C(C)=C(C(=O)OC)C1c1cccc(Br)c1,10.9% (active)
20,CN(CC(=O)Nc1c(Cl)cccc1Cl)C(=O)CNC(=O)C1CCCCC1,0.17% (inactive)
21,CC(C)(C)c1ccc(SCCc2ccncc2)cc1,0.08% (inactive)
22,c1ccc(-c2c[nH]c(-c3ccccc3)c2)cc1,17.4% (active)

row,SMILES,Tm shift relative to glycine control
1,CCOC(=O)c1c(-c2ccccc2)oc2ccc(OCC(=O)NN)cc12,0.51% (inactive)
2,CCOc1ccc2[nH]c3nc(SCC(=O)NC4CCCC4)nnc3c2c1,-4.45% (inactive)
3,CCOc1cc(NS(=O)(=O)c2ccc(OC)cc2)c(OCC)cc1NC(C)=O,1.23% (inactive)
4,Cc1ccc(-c2cc(=O)[nH]c(NCc3ccccc3)n2)cc1,-1.01% (inactive)
5,Cc1ccc(SCc2c(C(=O)N/N=C/C3CC=CCC3)nnn2-c2nonc2N)cc1 (centres undefined),85.4% (active)
6,COc1ccc(CN2CCN(Cc3ccc(OC)c(OC)c3OC)CC2)cc1,-0.74% (inactive)
7,CC(N=Cc1nc(-c2ccccc2)oc1O)c1ccccc1 (centres undefined),1.17% (inactive)
8,C=CCn1c(SCc2ccc(Cl)c(Cl)c2)nnc1C(CO)NC(=O)c1ccc(OC)cc1 (centres undefined),-6.08% (inactive)
9,Cc1cccc(N(CC(=O)N=Nc2c(O)[nH]c3ccccc23)S(C)(=O)=O)c1C,-1.51% (inactive)
10,COC(=O)Cc1ccc(NC(=S)NCc2ccc(Cl)cc2)cc1,-5.66% (inactive)
11,Cc1occc1C(=O)Nc1cccc(S(=O)(=O)N2CCOCC2)c1,0.26% (inactive)
12,Cc1ccc(NN=C2C(=O)OC(C)(C)OC2=O)c(C)c1,-1.21% (inactive)
13,COc1ccccc1NC(=O)CN1CCN(S(=O)(=O)c2ccc(Br)cc2)CC1,24.1% (active)
14,COc1ccc(-c2cc(C(=O)n3cnc4ccccc43)c3ccccc3n2)cc1,-1.16% (inactive)
15,COc1ccc(C)cc1S(=O)(=O)N(CC(=O)Nc1cccc([N+](=O)[O-])c1)c1ccc(C)cc1,17.5% (active)
16,O=[N+]([O-])c1ccccc1S(=O)(=O)Nc1cccc2cccnc12,-0.26% (inactive)
17,Cc1scc(C(=O)NNC(=S)NCC(C)C)c1C,-0.09% (inactive)
18,CCOc1ccccc1-c1cc(C(=O)N/N=C(\C)c2cccnc2)c2ccccc2n1,-0.86% (inactive)
19,COCCNC(=O)c1onc(CSc2cccc(C)c2)c1C(=O)O,18.5% (active)
20,CNC1(c2nnnn2-c2c(C)cccc2C)CCOC(C)(C)C1 (centres undefined),0.08% (inactive)
21,COc1cccc(Nc2nc(N)c([N+](=O)[O-])c(NCc3ccco3)n2)c1,-10.5% (inactive)
22,Cc1cc(-n2nc(C)cc2C)n2ncc(-c3ccccc3)c2n1,0.25% (inactive)

row,SMILES,Tm shift relative to glycine control
1,Cc1ccc2nc(/C(C#N)=C\c3ccc(OC(=O)c4cccs4)cc3)[nH]c2c1,-1.46% (inactive)
2,COc1ccc(NC(=O)CSCc2ccc([N+](=O)[O-])cc2)cc1OC,4.6% (inactive)
3,CN(C)c1ccc(NC(=O)CSc2n[nH]c(-c3ccco3)n2)cc1,0.92% (inactive)
4,CNC(=S)N/N=C/c1ccc(N2CCOCC2)s1,-0.99% (inactive)
5,CC1=C(C(=O)OC(C)(C)C)C(c2ccc(Br)cc2)NC(=O)N1CCCC(=O)O (centres undefined),0.08% (inactive)
6,O=C(CSc1ccc(/C=N/NC(=O)c2cccc(F)c2)o1)Nc1ccccc1,12.4% (active)
7,COc1ccc(CCNC(=O)COC(=O)c2ccc[nH]c2=O)cc1,-2.27% (inactive)
8,COc1cc(/C(=C/c2ccccc2)c2ccccc2)c2c(c1)oc1ccccc12,3.2% (inactive)
9,Cc1ccc2nsnc2c1NC(=O)c1ccccc1[N+](=O)[O-],-9.29% (inactive)
10,CC1=CC=CC2=N/C(=N\S(=O)(=O)c3ccc(F)cc3F)c3ccccc3CN12,-0.65% (inactive)
11,C=CCc1cccc2cc(C(=O)N3CCN(C(=O)OCC)CC3)c(=O)oc12,-2.65% (inactive)
12,Cc1cc(NC(=O)c2ccco2)c(=O)n(Cc2c(F)cccc2Cl)c1,-1.84% (inactive)
13,COc1cc(C(=S)NC2CCCCC2)ccc1O,-5.68% (inactive)
14,COc1cc(/C=C2\Oc3ccc(C#Cc4ccc(O)cc4)cc3C2=O)cc(OC)c1,16.2% (active)
15,O=C(NCc1cccnc1)C(=O)Nc1nc(-c2ccccc2)cs1,-0.2% (inactive)
16,C[C@@H]1C(c2ccc(F)cc2)=NN(c2ccc(Br)cc2)[C@H]1C(=O)N1CCOC1=O,7.36% (inactive)
17,O=C(NCc1cccs1)c1ccc2c(c1)ncn2C1CCCC1,-0.09% (inactive)
18,Cc1ccc(-c2nnc(CN3CCN(C)CC3)o2)cc1,0.59% (inactive)
19,N#CC1=C(N)Oc2cc(O)ccc2C1C1CCCCC1 (centres undefined),12% (active)
20,CC(C(=O)Nc1ccc(S(=O)(=O)N2CCCC2)cc1)N(C)Cc1ccc(F)cc1 (centres undefined),-1.56% (inactive)
